Assay outcomes: PubChem, several laboratories
Pyk2 oligo antag = antagonists of Pyk2 self-association, primary screen, Q293 cells, FERM NanoBiT luminescence, HTS; hits give low values; z-score (the deposit names both 25 µM and 10 µM); 0.83% of 99,000 active; AID 1347419, 2020;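 active = Z-score of -3 or lower, scaled per plate to the spread of control and sample wells; inactive = z-score above -3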;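 also: negative z-score means lost luminescence so less FERM oligomerization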
Cav3 T inh = Cav3.2 calcium influx blockers – cell-based, Fluo-4 calcium fluorescence, FDSS, MLSMR library, primary screen; Voltage-dependent T-type calcium channel subunit alpha-1H (Homo sapiens), O95180; Cav3.2-expressing cells; hits give low values; B-score at 10 µM; 4% of 100,000 active; AID 449739, 2010;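 active = single-dose well whose peak fluorescence ratio is a statistical outlier from its plate by either plate-standardised score or position-corrected B-score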
SDO1 yeast rescue = growth rescue of sdo1-depleted yeast, primary screen, S. cerevisiae, bone marrow failure model; S. cerevisiae sdo1-depleted JHY4D growth rescue, OD600 30 h; hits give high values; pdr5 snq2 efflux-pump mutant strain; 0.21% of 140,000 active; z-score at 10 µM;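 active = z-score above 3 at both the 24 hr and the 30 hr optical density reads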;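 also: z-score against mean and SD of all compound wells on the same plate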
PLK1 PBD inh = Plk1 polo box domain binding inhibitors, primary screen, biochemical, fluorescence polarization; Serine/threonine-protein kinase PLK1 (Homo sapiens), P53350; Plk1 PBD phosphopeptide binding; inhibition, %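 (tested at about 20 µM)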; 0.13% of 97,000 active; AID 693, 2007; in the data active = inhibition above about 34%, passing the limit was not always enough
PLK1 kinase inh = human PLK1 kinase inhibitors, primary screen, biochemical, TR-FRET. recombinant PLK1 kinase, TR-FRET peptide phosphorylation. inhibition, % at 10 µM. 0.53% of 97,000 active;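 active = inhibition of 50% or more in the single-concentration screen; inactive = inhibition below 50%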;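 also: 0% = DMSO max control and 100% = H-89 dihydrochloride min control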
hDAT+cocaine = changed hDAT dopamine uptake under cocaine IC80, either direction, primary screen, cocaine antagonist project, cell-based, LLC-PK1 hDAT, [14C]-dopamine uptake, MLSMR | Sodium-dependent dopamine transporter (Homo sapiens), Q01959 | LLC-PK1 hDAT cells, [14C]-dopamine uptake with cocaine IC80; actives deviate in either direction | B-score at 10 µM | 1.3% of 110,000 active;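 active = Z score or B-score, a plate-position-corrected score, falls beyond the plate's 99.7% confidence bounds, in either direction; inactive = both scores lie inside the 99.7% bounds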;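 also: scored against the spread of the other compound wells on the same plate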
Target sequence (Q01959 whole entry, looked up): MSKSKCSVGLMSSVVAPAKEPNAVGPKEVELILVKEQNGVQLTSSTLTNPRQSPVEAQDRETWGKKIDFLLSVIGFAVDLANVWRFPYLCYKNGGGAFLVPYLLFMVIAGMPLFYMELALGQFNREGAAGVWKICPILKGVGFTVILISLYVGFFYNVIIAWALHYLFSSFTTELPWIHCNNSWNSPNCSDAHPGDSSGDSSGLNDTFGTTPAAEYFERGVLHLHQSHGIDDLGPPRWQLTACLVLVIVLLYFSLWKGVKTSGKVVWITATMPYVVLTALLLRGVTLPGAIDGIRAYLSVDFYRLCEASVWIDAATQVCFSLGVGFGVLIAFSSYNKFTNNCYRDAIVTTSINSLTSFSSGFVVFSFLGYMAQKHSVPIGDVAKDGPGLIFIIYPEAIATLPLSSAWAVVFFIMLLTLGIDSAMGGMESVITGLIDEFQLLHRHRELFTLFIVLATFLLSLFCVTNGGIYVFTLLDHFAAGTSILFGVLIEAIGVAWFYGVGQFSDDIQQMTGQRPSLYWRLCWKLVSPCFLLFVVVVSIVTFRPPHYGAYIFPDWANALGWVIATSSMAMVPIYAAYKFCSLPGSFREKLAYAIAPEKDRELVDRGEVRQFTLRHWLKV
Starred values were filed as active, the others as inactive; · = no result given. An excerpt weighted towards active compounds, which were near 4.7% of everything screened.

SMILES | Pyk2 oligo antag | Cav3 T inh | SDO1 yeast rescue | PLK1 PBD inh | PLK1 kinase inh | hDAT+cocaine
COc1ccc(CCNC(=O)CCn2cccc2)cc1OC | 0.43 | -1.3 | 0.84 | 8 | -9 | -0.12
Cc1cccc(NC(=O)CSc2nc3ccccc3c3nc(CCc4c(C)n[nH]c4C)nn23)c1 | -1.6 | -2 | -0.8 | -22 | -6 | 3.8*
Clc1cccc(COn2c(-c3ccc(Cl)cc3Cl)nc3ncccc32)c1 | -1.6 | -4.1* | -1.4 | 18 | -3 | -0.2
O=C(CN1CCN(c2ccccn2)CC1)N(c1ccccc1)c1ccc2ccccc2c1 | -0.14 | -6.3* | -1.4 | · | · | 0.75
O=C(CN1CCN(Cc2ccc(F)cc2Cl)C1=O)NCCc1ccc(Cl)cc1 | 1.1 | -4.2 | -0.86 | 3 | -13 | -0.55
Cc1ccc(S(=O)(=O)N2CCN(C(C)C(=O)Nc3ccccc3-c3ccccc3)CC2)cc1 (stereo not given) | · | · | -0.19 | · | · | ·
O=c1oc2ccccc2n1CSc1nc2ccccc2s1 | 0.2 | -4.1* | -1.5 | 4 | -8 | -0.59
C/C(CC(=O)Nc1ccccc1-c1ccccc1)=N\NC(=O)COc1ccc(C)cc1Br | 0.04 | -6.5* | -0.93 | 1 | -1 | 1.2
O=C(O)C[C@H]1c2cc(F)ccc2S(=O)(=O)N1C1CCN(Cc2ccccc2)CC1 | · | 1 | · | · | · | -0.16
O=C(Nc1nn(Cc2ccc(Cl)cc2)cc1Br)c1ccc(COc2ccccc2Cl)o1 | -1.9 | -6.2* | -0.49 | -29 | -12 | 0.33
Cc1ccc2[nH]c(=O)c(CN(Cc3ccco3)C(=O)c3ccncc3)cc2c1 | -0.2 | 0.18 | 0.09 | · | · | 0.0045
CC(C)OC(=O)C(C)Oc1ccc(C(=O)NCCc2ccccc2)cc1 (stereo not given) | 0.78 | -0.87 | -0.95 | -10 | -14 | -7.1*
O=C(CSCc1cccc(Br)c1)NC1CC1 | · | · | 1.7 | · | · | ·
COC(=O)C1CCN(c2ccc(C(N)=O)cc2[N+](=O)[O-])CC1 | · | · | 1.5 | · | · | ·
CCc1cc2c(=O)c(-c3ccc4c(c3)OCCO4)c(C)oc2cc1OS(C)(=O)=O | · | · | -0.71 | · | · | ·
Cc1nc2c(-c3ccccc3)c(C)nn2c(C)c1CCC(=O)NC(C)CCc1ccco1 (stereo not given) | · | -5.7* | -0.7 | 13 | -12 | 0.84
CSc1ncc(Cl)c(C(=O)Nc2cccc(C)c2)n1 | · | · | -0.86 | · | · | ·
Cc1cc(O)cc(O)c1C=NCc1ccco1 | · | · | 1.4 | · | · | ·
CCN(CC)c1ccc(NC(=O)COC(=O)/C=C/c2nc3ccccc3s2)cc1 | · | · | -0.63 | · | · | ·
Cc1cccc2cc(CN(Cc3ccco3)C(=O)NC3CCCCC3)c(=O)[nH]c12 | -1.6 | -2.6 | 0.87 | -10 | -8 | 2.4*
ONC(=Nc1ccc(Cl)cc1)c1ccccc1 | -0.73 | · | 0.51 | 17 | -17 | -9.7*
CNc1oc(-c2cccs2)nc1C#N | 1 | · | 0.04 | 21 | -4 | ·
O=C1c2ccsc2SCCN1Cc1ccc(Cl)cc1Cl | -0.7 | -4.6* | -1.7 | 1 | -8 | 0.24
CCOC(=O)CC1(CC(=O)OCC)NC(=O)c2c(C)sc(C(=O)OCC)c2N1 | 0.08 | 0.7 | -0.3 | 10 | -8 | 0.92
Cc1ccc2nsnc2c1S(=O)(=O)N1CCN(CCc2ccccc2)CC1 | 0.2 | 1.4 | -0.81 | 0 | -4 | 4.3*
SMILES | Pyk2 oligo antag | Cav3 T inh | SDO1 yeast rescue | PLK1 PBD inh | PLK1 kinase inh | hDAT+cocaine
COc1ccccc1C1C(C(=O)NCc2ccccc2)=C(C)Nc2ncnn21 (stereo not given) | 1.2 | 0.92 | 1.2 | · | · | 0.0078
CCOC(=O)c1c(C)n(CC(O)c2ccccc2)c2ccc(O)cc12 (stereo not given) | -3* | -0.91 | 0.97 | -14 | -7 | -0.51
Cc1ccc(C(C(=O)NCc2ccccc2)N(C(=O)c2csnn2)c2cccc3ccccc23)o1 (stereo not given) | -0.05 | -7* | -0.69 | 23 | -8 | 1.7
COc1cccc(N2C(=O)N(c3ccccc3)C3CS(=O)(=O)CC32)c1 (stereo not given) | -0.44 | 0.56 | -1.1 | 5 | -3 | -0.59
Cc1ccc(NC(=O)c2onc(C)c2Cl)cc1 | · | -1.4 | 0.43 | -9 | 6 | -2.6*
O=C(Cn1c2ccccc2c(=O)c2ccccc21)Nc1cccc(F)c1 | · | · | -0.81 | · | · | ·
COC(=O)Cc1cc(=O)[nH]c(Nc2nc3ccccc3o2)n1 | -1 | 3.5* | -0.33 | 3 | -11 | -0.24
O=C(CN(Cc1ccco1)C(=O)c1cccc(Cl)c1)Nc1c(Cl)cc(Cl)cc1Cl | -1.9 | -4.5* | -0.79 | -25 | -10 | 0.016
COc1ccc(NC(=O)Cc2c(F)cccc2Cl)c(OC)c1 | · | · | 0.68 | · | · | ·
O=C(NC1CCCCC1)N(Cc1ccccc1)Cc1ccco1 | -0.54 | -9.1* | -0.57 | -3 | 4 | -0.28
N#CC(c1ccc(Cl)cc1)c1ncc(C(F)(F)F)cc1Cl (stereo not given) | -1.1 | -4.6* | -0.45 | 14 | -7 | -0.75
Cc1[nH]c2ccccc2c1C(=O)CSC(=S)N1CCCCC1 | · | · | -1.2 | · | · | ·
COCCNC(=S)N/N=C(\C)c1cccc([N+](=O)[O-])c1 | · | · | -0.34 | · | · | ·
Cc1onc(-c2ccccc2)c1C(=O)Nc1ccncc1 | 0.34 | 0.95 | 1.3 | -17 | -3 | 0.41
C=CC[C@@H]1C=C(C)C[C@H](C)C[C@H](OC)[C@H]2O[C@@](O)(C(=O)C(=O)N3CCCC[C@H]3C(=O)O[C@H](/C(C)=C/[C@@H]3CC[C@@H](O)[C@H](OC)C3)[C@H](C)[C@@H](O)CC1=O)[C@H](C)C[C@@H]2OC | · | -4.1 | · | · | · | 0.92
CCC(c1nnnn1Cc1ccccc1)N(Cc1ccco1)Cc1cc2cc(OC)ccc2[nH]c1=O (stereo not given) | -0.39 | -2.8 | -1.3 | -23 | -22 | 3.4*
CC(C)n1c(-c2ccco2)csc1=Nc1cccnc1 | -0.4 | -5.2* | -1.4 | -14 | -14 | -0.8
O=C(NCCc1c[nH]c2ccccc12)C(=O)Nc1ccccc1 | · | -0.57 | · | · | · | 0.0076
COc1ccc(CNC(=O)CNS(=O)(=O)c2ccc(Cl)cc2)cc1 | · | · | -0.42 | · | · | ·
O=C(Nc1ccc(OCC(=O)N2CCN(S(=O)(=O)c3ccccc3)CC2)cc1)c1ccco1 | 0.57 | 0.22 | 0.08 | 15 | -13 | 1.4
